D3 ag – agonists of human D3 dopamine receptor. P35462. D3R DiscoveRx beta-arrestin cells, luminescence, 90 min. max activation, %. 410,000 tested, 0.58% active. AID 652048; in the data active means max activation above about 30%
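Agonist-mode cell screen: cells plated at 1500/well and incubated overnight at 37 °C, then exposed to library compounds for 90 min at 37 °C. Detection reagent was added for 30–60 min at room temperature, and luminescence was read.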
B2AR arrestin – agonists driving beta-arrestin recruitment to human beta2-adrenergic receptor; P07550; beta-arrestin recruitment to beta2AR, cell-based reporter; Potency, µM (top dose mostly 46.1 µM), most hits filed as activators; 330,000 tested, 0.02% active; further: nearly all actives have a fitted effect of over 65% in size
D3 antag – blocks the human D3 dopamine receptor; max response, negative = inhibition, %; P35462; D3R cells, DiscoveRx beta-arrestin luminescence, antagonist mode; stronger effect = lower value; 360,000 tested, 2.5% active; in the data active means max response below about -50%; inconclusive means no clear call, values can overlap the other calls
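Cells expressing the human receptor were seeded at 1500 cells/well, incubated overnight at 37 degrees C in 5% CO2, then exposed to library compounds with dopamine controls for 90 minutes at 37 degrees C before luminescent detection.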
mIDH1 inhibitor – blocks human mutant IDH1 R132H enzyme. IDH1-R132H enzyme, NADPH consumption, diaphorase/resazurin fluorescence. Potency, µM (titrated, usually from 76.6 µM), usual class: inhibitors. 390,000 tested, 0.093% active; further: nearly all actives have a fitted effect of over 65% in size
Target sequence (O75874 whole entry R132H, stated change not applied): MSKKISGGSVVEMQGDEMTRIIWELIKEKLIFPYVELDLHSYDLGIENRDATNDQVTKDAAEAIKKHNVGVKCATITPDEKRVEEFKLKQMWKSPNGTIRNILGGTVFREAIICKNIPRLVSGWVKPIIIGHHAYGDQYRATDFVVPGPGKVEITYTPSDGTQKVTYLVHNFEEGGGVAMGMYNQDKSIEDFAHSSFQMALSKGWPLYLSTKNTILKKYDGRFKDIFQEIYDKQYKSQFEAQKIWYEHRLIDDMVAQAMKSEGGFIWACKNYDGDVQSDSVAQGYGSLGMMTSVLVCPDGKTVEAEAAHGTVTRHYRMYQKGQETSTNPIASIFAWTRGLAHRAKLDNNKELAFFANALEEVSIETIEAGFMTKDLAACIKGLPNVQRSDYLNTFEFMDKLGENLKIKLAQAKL
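IDH1-R132H (0.5 ug/mL dispensed) in pH 7.5 Tris buffer was preincubated 30 min with compound, then given a substrate mix of 0.016 mM NADPH and 2 mM alpha-KG for 80 min at room temperature; remaining NADPH was read by diaphorase/resazurin fluorescence.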
a7 integrin act – activators of alpha7 integrin expression for muscular dystrophy; alpha7betagal myoblasts, beta-gal FDG fluorescence, 48 h; Potency, µM (highest dose often 38.3 µM), hits mostly activators; 350,000 tested, 0.064% active; AID 624291; further: nearly all actives have a fitted effect of over 60% in size
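alpha7betagal+/- myoblasts (passage 13, 250/well) treated 48 h at 37C with compounds at 1:260 dilution of DMSO stock. Lysed, then beta-galactosidase activity read as FDG fluorescence (ex 480/em 540) after 30 min, with pre-read for autofluorescence.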
Resorufin autofl – autofluorescence interference, mutant IDH1 hit counter-screen; shares compounds with mIDH1 inhibitor; Resorufin detection reagent fluorescence interference, cell-free; inhibition of signal, % at 51.2 µM; 750 tested, under 10 active; AID 623980
IDH1 WT – wild-type IDH1 (human) inhibition counterscreen. WT IDH1 enzyme, NADPH diaphorase/resazurin fluorescence. AID 623995. Potency, µM (top dose mostly 115 µM), most hits filed as inhibitors. 750 tested, 9% active. shares compounds with mIDH1 inhibitor; further: nearly all actives have a fitted effect of over 55% in size
Target sequence (O75874 whole entry, looked up): as the sequence (O75874 whole entry R132H, stated change not applied) above, with H132R counted along it
mIDH1 confirm – inhibits human mutant IDH1 enzyme in cherrypick confirmation | shares compounds with mIDH1 inhibitor | 750 tested, 83% active | IDH1 R132H enzyme, NADPH diaphorase/resazurin fluorescence | Potency, µM (top dose mostly 76.6 µM), actives largely listed as inhibitors; further: nearly all actives have a fitted effect of over 50% in size
Each line names hits and unclear results; the compound was inactive in the other large screens (follow-up assays come after a bar, where shown); ! = a repeat was not active. Only some compounds are listed: those with a hit (about 2.9% of all), similar ones and a draw of the others. Unless noted, the call rests on the fitted dose curve; in most records, active means well fitted curve in the direction sought with a large enough effect; inconclusive means small, poorly fitted or top-dose-only effect, or another doubt; inactive means no such curve, though single readings can be large; an effect the other way counts as inactive or inconclusive.

CCc1ccc(Sc2cc(C(=O)NC(C)CC)c3ccccc3n2)cc1 (configuration not stated)	mIDH1 inhibitor inconclusive (no result: B2AR arrestin, D3 antag, a7 integrin act) | Resorufin autofl inactive | IDH1 WT inactive | mIDH1 confirm inconclusive
Cc1ccc2c(c1)Oc1ccc(NC(=O)CCl)cc1C(=O)N2	D3 antag inconclusive, mIDH1 inhibitor 13µM | Resorufin autofl inactive | IDH1 WT 71µM | mIDH1 confirm 6.3µM
CS(=O)(=O)c1ncc(Cl)c(C(=O)N2CCN(c3cccc(Cl)c3)CC2)n1	none (no result: B2AR arrestin, D3 antag, a7 integrin act)
CS(=O)(=O)Nc1cc2occ(NC=O)c(=O)c2cc1Oc1ccccc1	none (no result: B2AR arrestin, D3 antag, mIDH1 inhibitor, a7 integrin act)
COc1cc(NC(=O)Cn2c(=O)nc(-c3ccccc3F)c3cc(Cl)ccc32)cc(OC)c1	none (no result: B2AR arrestin, D3 antag, a7 integrin act)
COc1ccc2c(c1)O[C@@H](c1cccc(C(F)(F)F)c1)[C@H](OC(=O)N[C@H]1CCCc3ccccc31)C2=O	none (no result: D3 ag, D3 antag, mIDH1 inhibitor, a7 integrin act)
Cc1ccc(C(C(=O)NC2CCCCC2)N(Cc2ccco2)C(=O)C2COc3ccccc3O2)o1 (configuration not stated)	D3 antag inconclusive, mIDH1 inhibitor inconclusive | Resorufin autofl inactive | IDH1 WT inactive | mIDH1 confirm 13µM
Cc1ccc(NC(=O)Cn2c(=O)n(CCCCCC(=O)NCc3ccc(F)cc3)c(=O)c3sccc32)cc1C	none (no result: B2AR arrestin, D3 antag, mIDH1 inhibitor, a7 integrin act)
Cc1cccc(-c2nc3c4ccccc4nc(N4CCN(c5cc(C)ccc5C)CC4)n3n2)c1	none (no result: B2AR arrestin, D3 antag, a7 integrin act)
O=C(CCCCn1c(=O)c2ccccc2n(Cc2ccccc2F)c1=O)NCc1ccccc1Cl	none (no result: B2AR arrestin, D3 antag, a7 integrin act)
c1cn2cc(-c3ccc4c(c3)OCO4)nc2s1	mIDH1 inhibitor 23µM | Resorufin autofl inactive | IDH1 WT inactive | mIDH1 confirm 50µM
Fc1ccc(Nc2nc(NCc3ccco3)c3ccccc3n2)cc1	mIDH1 inhibitor inconclusive | Resorufin autofl inactive | IDH1 WT inactive | mIDH1 confirm 28µM
O=C(NC1CCCCC1)C(c1cccs1)N(C(=O)c1ccco1)c1ccc2c(c1)OCCO2 (configuration not stated)	mIDH1 inhibitor inconclusive | Resorufin autofl inactive | IDH1 WT inactive | mIDH1 confirm inconclusive
Cc1cc(C)cc(N(C(=O)CNC(=O)c2ccco2)C(C(=O)NC2CCCCC2)c2cccnc2)c1 (configuration not stated)	mIDH1 inhibitor inconclusive, a7 integrin act inconclusive | Resorufin autofl inactive | IDH1 WT inactive | mIDH1 confirm inconclusive
O=C(CCl)N1CCN(S(=O)(=O)c2ccc3c(c2)CCC3)CC1	D3 antag inconclusive, mIDH1 inhibitor 46µM | Resorufin autofl inactive | IDH1 WT inactive | mIDH1 confirm 28µM
O=C(Nc1ccccc1Oc1ccccc1)c1cc([N+](=O)[O-])ccc1Cl	none
CC(NC(=O)CN1CCN(c2cccc(Cl)c2)CC1)c1ccccc1 (configuration not stated)	D3 antag inconclusive
Cc1cc(O)c(C(C)C)cc1C1(c2cc(C(C)C)c(O)cc2C)OC(=O)c2ccccc21	D3 ag 61, B2AR arrestin inconclusive, mIDH1 inhibitor 16µM | Resorufin autofl inactive | IDH1 WT inactive | mIDH1 confirm 16µM
CCn1c2ccccc2c2c3ncc4cccn4c3ccc21	B2AR arrestin inconclusive, mIDH1 inhibitor inconclusive | Resorufin autofl inactive | IDH1 WT 45µM | mIDH1 confirm 14µM
O=S(=O)(c1ccc(NC(=S)N/N=C/c2ccc(Oc3ccccc3)cc2)cc1)N1CCOCC1	D3 antag inconclusive, mIDH1 inhibitor inconclusive | Resorufin autofl inactive | IDH1 WT inactive | mIDH1 confirm inactive
O=C(c1ccc(CSc2nc3ccncc3n2Cc2ccccc2F)cc1)N1CCCCC1	none (no result: B2AR arrestin, D3 antag, a7 integrin act)
CCOc1ccccc1N(C(=O)c1snc(C(N)=O)c1N)C(C(=O)NC1CCCC1)c1cccs1 (configuration not stated)	mIDH1 inhibitor inconclusive | Resorufin autofl inactive | IDH1 WT inactive | mIDH1 confirm inconclusive
Clc1ccc(CN2CCCCCCC2)cc1	none
Cc1ccc2c(CNC3CCC(C)CC3)c(C(=O)O)n(Cc3cccc(F)c3)c2c1 (configuration not stated)	none (no result: B2AR arrestin, D3 antag, a7 integrin act)
Cc1cc(C)cc(N(CC(=O)Nc2ccc(C(F)(F)F)cc2)S(=O)(=O)c2c(C)[nH]c(=O)[nH]c2=O)c1	mIDH1 inhibitor 10µM! | Resorufin autofl inactive | IDH1 WT 45µM | mIDH1 confirm 32µM
O=C1NC[C@H](Cc2ccccc2)N(C[C@H]2CCCN2C[C@H](Cc2ccc(O)cc2)N2C[C@H](Cc3ccc(O)cc3)N(CC3CCCCCC3)C(=O)C2=O)C1=O	mIDH1 inhibitor inconclusive (no result: B2AR arrestin) | Resorufin autofl inactive | IDH1 WT inactive | mIDH1 confirm 16µM
COc1cc(/C=C2\SC(c3ccccc3)=NC2=O)cc(Cl)c1O	mIDH1 inhibitor 58µM | Resorufin autofl inactive | IDH1 WT inactive | mIDH1 confirm 45µM
O=C(Nc1ccc(F)c(Cl)c1)C1CCN(S(=O)(=O)c2ccc3c(c2)CCCN3C(=O)C2CCC2)CC1	none (no result: B2AR arrestin, D3 antag, a7 integrin act)
CC(CCc1ccccc1)NC(=O)COC(=O)c1ccc(S(C)(=O)=O)c([N+](=O)[O-])c1 (configuration not stated)	D3 antag -78, mIDH1 inhibitor inconclusive | Resorufin autofl inactive | IDH1 WT inactive | mIDH1 confirm inconclusive
COc1ccc(N(C(=O)c2ccco2)C(C(=O)NC2CCCC2)c2ccccc2)cc1 (configuration not stated)	mIDH1 inhibitor inconclusive | Resorufin autofl inactive | IDH1 WT inactive | mIDH1 confirm 40µM
O=C(/C=C/c1cccs1)N1CCN(c2ccccc2)CC1	none
CCOc1ccccc1N(C(=O)c1snc(C(N)=O)c1N)C(C(=O)NC1CCCC1)c1ccco1 (configuration not stated)	mIDH1 inhibitor inconclusive | Resorufin autofl inactive | IDH1 WT inactive | mIDH1 confirm 40µM
CCc1cccc(NC(=O)COc2cc(=O)n(CC)c3ccccc23)c1	none (no result: B2AR arrestin, D3 antag, a7 integrin act)
Cc1cccc(/C=C/C(=O)c2ccc([N+](=O)[O-])o2)c1	D3 antag -58, mIDH1 inhibitor 4.5µM | Resorufin autofl inactive | IDH1 WT 22µM | mIDH1 confirm 2µM
Cc1ccsc1/C=N/NC(=O)c1nnn(-c2nonc2N)c1C	none
COc1ccc(NC(=O)c2nc(S(=O)(=O)Cc3ccc(C)cc3)ncc2Cl)cc1	none (no result: B2AR arrestin, D3 antag, mIDH1 inhibitor, a7 integrin act)
